The supplement of paper PMC6555819

Legend:
Experiment in all cases: PBM binding z-score (relative to random genomic background probes); higher = stronger binding; sequences stand for … in GC…GCGATTGACAGCGTAGAATGAAGG
[1] = tested on: FXR:RXRa (NR concentration 270 nM, RXRa partner concentration 90 nM)
Procedure, shortened: (§1)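 Binding z-scores take random background probes as their reference. They come from custom Agilent 4×180K protein-binding microarrays incubated 1 h with ligand-free nuclear receptor dimers, with antibodies against each partner (one per run) detecting binding. Scanned fluorescence was regression-normalized.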

[2] = tested on: LXRa:RXRa (NR concentration 270 nM, RXRa partner concentration 90 nM)
Procedure, shortened: as §1

[3] = tested on: LXRa homodimer (NR concentration 270 nM)
Procedure, shortened: as §1

[4] = tested on: LXRb:RXRa (NR concentration 270 nM, RXRa partner concentration 90 nM)
Procedure, shortened: as §1

[5] = tested on: LXRb homodimer (NR concentration 270 nM)
Procedure, shortened: as §1

[6] = tested on: PPARa:RXRa (NR concentration 270 nM, RXRa partner concentration 90 nM)
Procedure, shortened: as §1

[7] = tested on: PPARg:RXRa (NR concentration 180 nM, RXRa partner concentration 90 nM)
Procedure, shortened: as §1

[8] = tested on: PPARg:RXRa 270nM:90nM, anti-RXR (NR concentration 270 nM, RXRa partner concentration 90 nM)
Procedure, shortened: as §1

[9] = tested on: PPARg:RXRa 30nM:10nM, anti-RXR (NR concentration 30 nM, RXRa partner concentration 10 nM)
Procedure, shortened: as §1

[10] = tested on: PPARg:RXRa 90nM:30nM, anti-RXR (NR concentration 90 nM, RXRa partner concentration 30 nM)
Procedure, shortened: as §1

[11] = tested on: PPARg:RXRa DBDmut IVT, anti-RXR (DBD mutation: RXRa K156A/R161A, NR concentration 270 nM, RXRa partner concentration 90 nM)
Procedure, shortened: as §1

[12] = tested on: PPARg:RXRa IVT, anti-PPARg (NR concentration 270 nM, RXRa partner concentration 90 nM)
Procedure, shortened: as §1

[13] = tested on: PPARg DBDmut:RXRa IVT, anti-PPARg (DBD mutation: PPARg1 K132A/R137A, NR concentration 270 nM, RXRa partner concentration 90 nM)
Procedure, shortened: as §1

[14] = tested on: PPARg DBDmut IVT, anti-PPARg (DBD mutation: PPARg1 K132A/R137A, NR concentration 270 nM)
Procedure, shortened: as §1

[15] = tested on: PPARg homodimer (NR concentration 180 nM)
Procedure, shortened: as §1

[16] = tested on: PXR:RXRa (NR concentration 270 nM, RXRa partner concentration 90 nM)
Procedure, shortened: as §1

[17] = tested on: PXR homodimer (NR concentration 270 nM)
Procedure, shortened: as §1

[18] = tested on: RARa:RXR (NR concentration 270 nM, RXRa partner concentration 90 nM)
Procedure, shortened: as §1

[19] = tested on: RARa homodimer (NR concentration 270 nM)
Procedure, shortened: as §1

[20] = tested on: RARb:RXRa (NR concentration 270 nM, RXRa partner concentration 90 nM)
Procedure, shortened: as §1

Sequence | PBM binding z-score [1] | PBM binding z-score [2] | PBM binding z-score [3] | PBM binding z-score [4] | PBM binding z-score [5] | PBM binding z-score [6] | PBM binding z-score [7] | PBM binding z-score [8] | PBM binding z-score [9] | PBM binding z-score [10] | PBM binding z-score [11] | PBM binding z-score [12] | PBM binding z-score [13] | PBM binding z-score [14] | PBM binding z-score [15] | PBM binding z-score [16] | PBM binding z-score [17] | PBM binding z-score [18] | PBM binding z-score [19] | PBM binding z-score [20]
CTACCAAGGTGAACAAGGTCGATGATTACTATTC | 0.946 | 0.835 | 0.167 | 1.18 | -0.531 | 2.13 | 1.2 | 0.941 | 0.12 | 0.353 | 2.72 | 2.64 | 0.547 | 0.654 | 0.419 | 1.43 | 0.443 | 1.63 | 0.548 | 1.95
AGAACGAGGGCACGCTGCGTTGATAGCAGAGTAG | 0.623 | 0.419 | -0.7 | -0.144 | -0.905 | 1.75 | 1.89 | 1.74 | 0.373 | 1 | 4.17 | 3.95 | 0.425 | -0.427 | 0.0277 | 0.123 | -0.527 | 0.344 | -0.962 | 2.52
GCTGCTAGGTCAGGTTGATCAGCTAACGGGTACG | 1.01 | 0.585 | -0.478 | 0.353 | -0.451 | 1.47 | 0.663 | 0.926 | -0.231 | 0.36 | 3.25 | 2.17 | -1.1 | -0.366 | 0.196 | 0.316 | -0.392 | 0.656 | -0.919 | 3.06
TTACCAAGGTGAGCTGAGGTCGTTGAACCAACTC | 1.78 | 1.48 | -0.292 | 0.787 | -0.885 | 1.88 | 0.111 | 0.783 | -0.445 | 0.391 | 0.903 | 1.83 | -0.507 | -1.13 | -0.0477 | 5.01 | 0.275 | 2.19 | -0.877 | 1.79
CCTAGTTGGTCAAGAGGTCACACACCGGATATGA | 5.19 | 5.02 | 3.61 | 4.58 | 0.768 | 5.71 | 5.69 | 5.36 | 3.16 | 4.81 | 2.07 | 4.43 | 0.763 | 0.00136 | 3.36 | 4.96 | 1.63 | 5.63 | 1.6 | 4.83
CGAACTAGGTCAGAACAGGACCGTGAAGGATGAT | 0.998 | 0.352 | -0.566 | 0.148 | -0.568 | 2.94 | 5.07 | 4.33 | 1.63 | 3.44 | 7.33 | 7.06 | 2.11 | 0.843 | 0.797 | 0.0175 | -0.758 | 0.594 | -0.383 | 2.73
CGAACTATGTCAGAACAGGACAGTGAAGGATGAT | 0.0056 | -0.347 | -0.162 | -0.473 | 0.636 | 0.0465 | 0.811 | 0.229 | 0.135 | -0.000779 | 1.99 | 1.16 | 0.888 | 0.9 | 0.278 | -0.225 | 0.0805 | 0.0752 | 0.625 | 0.461
CGAACTAGGTCAAGGACAGGGAATCTCCGCACGC | 3.17 | 2.12 | 0.324 | 1.32 | -0.364 | 4.52 | 7.01 | 6.26 | 3.78 | 5.95 | 8.32 | 7.95 | 1.81 | 0.477 | 3.11 | 1.05 | 0.302 | 2.12 | 0.471 | 4
ACTAGCAGGCCAAGGGTTACTCAAGATTAGTCCG | 0.239 | 2.23 | -0.412 | 0.935 | -0.494 | 2.61 | 4.88 | 5.61 | 4.58 | 5.71 | 0.518 | 2.14 | -0.596 | -0.597 | 0.215 | 0.27 | -0.411 | 1.05 | -0.361 | 0.894
TAGCCTAGGTCATGCTGGCCAGTATAGTGTCGGC | 3.83 | 3.03 | 0.0898 | 1.88 | -0.303 | 3.25 | 1.99 | 2.15 | 0.0868 | 1.11 | 1.89 | 3.11 | 0.437 | -0.89 | 0.715 | 1.16 | -0.737 | 2.21 | -0.528 | 3.84
TCTGCTAGGTCAACGAGGGTCAGCTAATCTGCTA | 4.68 | 4.83 | 0.398 | 3.04 | 0.26 | 4.27 | 3.36 | 3.79 | 2.12 | 3.02 | 4.34 | 4.28 | -0.294 | -0.307 | 2.15 | 4.96 | -0.4 | 4.03 | -0.252 | 4.65
TATACAGGGTCAAAGGCCAGCGTACGAATGTCGA | 7.47 | 6.28 | 2.26 | 4.8 | 2.36 | 6.28 | 8.39 | 7.25 | 5.73 | 7.51 | 2.18 | 4.79 | 2.29 | 0.981 | 3.54 | 4.34 | 0.322 | 6.38 | 1.26 | 4.46
TCTGCTAGGTCAACGATGGTAAGCTAATCTGCTA | 3.07 | 2.01 | -0.518 | 1.4 | -0.543 | 2.85 | 2.51 | 3.09 | 1.65 | 2.31 | 4.18 | 4.18 | 0.49 | -0.213 | 0.663 | 0.925 | -1.17 | 1.92 | -1 | 4.03
ACTATTTGTTGACTTAGGGCAACCGATACGACGC | 0.226 | 0.188 | 0.404 | 0.344 | 1.56 | 0.197 | 0.97 | 0.737 | 0.434 | 0.364 | 0.22 | 0.532 | 1.51 | 1.78 | 0.884 | 0.185 | 0.38 | 0.364 | 0.997 | 1.03
